Compounds without any hit were thinned out: in the full panel of roughly 83,000, 20% have a hit.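 Plates (96-well) were seeded with cells, treated with compound at one concentration, and incubated for 48 hours before percent growth was determined.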 A number with no mark means an inactive call. Activity calls are given as the source filed them. Rule for the calls: active = growth percent below 10; inactive = the rest.
Columns and labels:
Experiment in all cases: NCI-60 one-dose screen, 48 h (100 = growth as untreated, 0 = no growth, -100 = all killed)
Details in all cases: 10 µM unless noted
DU-145 prostate = system: DU-145 prostate
K-562 leukemia = system: K-562 leukemia
MALME-3M melanoma = system: MALME-3M melanoma
MDA-MB-231 breast = system: MDA-MB-231 breast
RXF 393 renal = system: RXF 393 renal
SF-268 CNS = system: SF-268 CNS
SF-295 CNS = system: SF-295 CNS
SF-539 CNS = system: SF-539 CNS
UACC-257 melanoma = system: UACC-257 melanoma
M14 melanoma = system: M14 melanoma
HCT-15 colon = system: HCT-15 colon
HT29 colon = system: HT29 colon
SNB-75 CNS = system: SNB-75 CNS
SNB-19 CNS = system: SNB-19 CNS
U251 CNS = system: U251 CNS
PC-3 prostate = system: PC-3 prostate
SK-MEL-5 melanoma = system: SK-MEL-5 melanoma
UACC-62 melanoma = system: UACC-62 melanoma
LOX IMVI melanoma = system: LOX IMVI melanoma
SK-MEL-28 melanoma = system: SK-MEL-28 melanoma

SMILES | growth (DU-145 prostate) | growth (K-562 leukemia) | growth (MALME-3M melanoma) | growth (MDA-MB-231 breast) | growth (RXF 393 renal) | growth (SF-268 CNS) | growth (SF-295 CNS) | growth (SF-539 CNS) | growth (UACC-257 melanoma) | growth (M14 melanoma) | growth (HCT-15 colon) | growth (HT29 colon) | growth (SNB-75 CNS) | growth (SNB-19 CNS) | growth (U251 CNS) | growth (PC-3 prostate) | growth (SK-MEL-5 melanoma) | growth (UACC-62 melanoma) | growth (LOX IMVI melanoma) | growth (SK-MEL-28 melanoma)
CN(C)CCC=C1c2ccccc2C(C)(C)c2ccccc21 | 35.9% | 32.7% | 78.9% | 75% | 66.4% | 95.9% | 67.2% | 61.2% | 24.2% | 11.6% | 83.9% | 30.5% | 79.3% | 86.1% | 78.9% | 55.5% | 64.3% | 71.2% | 69.6% | 54.5%
c1cc2ccc3cc2cc1CNCCOCCNCc1ccc2ccc(cc2c1)CNCCOCCNC3 | -29.3% (active) | 6.81% (active) | -64.5% (active) | -53.8% (active) | -40.1% (active) | -55.5% (active) | 14.5% | -53.4% (active) | 25.5% | 89.6% | 96.7% | -34.3% (active) | -98.7% (active) | -21.8% (active) | -20.4% (active) | -38.1% (active) | 1.54% (active) | -52.8% (active) | -25.3% (active) | -8.69% (active)
CCCCCc1nc2c(c3c1CCCC3)CCCC2 | 114% | 37.3% | 102% | 104% | 80% | 105% | 81.6% | 93.2% | 82.5% | 103% | 74.8% | 55.4% | 82.1% | 72.8% | 83.7% | 64.9% | 83.8% | 82.2% | 88.3% | 100%
Cc1cc(NCc2cc(Nc3ccnc4cc(Cl)ccc34)ccc2F)nc(N2CCN(C)CC2)n1 | 23.4% | -37.2% (active) | -68.3% (active) | -43.9% (active) | -27.1% (active) | 12.6% | -60.9% (active) | -75.3% (active) | -59.7% (active) | -73.1% (active) | -42.9% (active) | -24.5% (active) | -50.9% (active) | 29.7% | -28.2% (active) | 21.5% | -98% (active) | -63.8% (active) | -86.6% (active) | -70% (active)
CS(=O)(=O)c1ccc(Nc2nc(N[C@H]3CCCC[C@H]3N)nc3cc[nH]c(=O)c23)cc1 | 14.4% | 10.9% | -31.9% (active) | -12.9% (active) | -54.7% (active) | -22.8% (active) | 31.4% | -11.8% (active) | -5.02% (active) | 43.5% | 102% | 15.5% | 4.36% (active) | 4.85% (active) | 4.89% (active) | 14.2% | -40.1% (active) | -33.9% (active) | -10.7% (active) | 3.17% (active)
Cc1ccc(-n2nc3c(c(C#N)c2=O)CC(c2ccccc2Cl)C([N+](=O)[O-])=C3O)cc1 (stereo not given) | 107% | 81.7% | 101% | 82.4% | 101% | 90% | 101% | 99.8% | 102% | 99.6% | 61.3% | 118% | 75.1% | 97.1% | 90% | 66.6% | 75% | 84.3% | 81.4% | 106%
COC(=O)[C@]12CC[C@@H](C)[C@H](C)[C@@H]1C1=CC[C@@H]3[C@@]4(C)C(C=O)=C[C@@](C)(COC(C)=O)[C@@H]4[C@H](O)C[C@@]3(C)[C@]1(C)CC2 | -73.1% (active) | 4.82% (active) | -79.2% (active) | -39.2% (active) | -82% (active) | 1.2% (active) | -30% (active) | -55.4% (active) | -58.6% (active) | -43.3% (active) | -62.7% (active) | -52.8% (active) | -9.48% (active) | 29.4% | -46.7% (active) | 8.44% (active) | -93.3% (active) | -46.7% (active) | -99.1% (active) | -52.6% (active)
CCN1C(=O)N(CC)C2C1NN=c1s/c(=C\c3cccs3)c(=O)n12 (stereo not given) | 10.4% | 14.5% | 49.1% | 7.14% (active) | 11.5% | 59.3% | 19.3% | -3.34% (active) | 74.4% | 8.36% (active) | 16.5% | 60.2% | 16.6% | 37% | 19.8% | 21.9% | -4.97% (active) | 38% | 23.1% | 58.3%

— PubChem BioAssay (NCI)
